Our source for the Potency values is PubChem BioAssay (NCATS).

Results filed as inconclusive are left out. Calls of active or inactive are those of the source. The call rests on the fitted dose curve; in most records, active means well fitted curve in the direction sought with a large enough effect; inconclusive means small, poorly fitted or top-dose-only effect, or another doubt; inactive means no such curve, though single readings can be large; an effect the other way counts as inactive or inconclusive.

In test [1] the target is Furin (Homo sapiens) (UniProt P09958). Nature of the test: Furin counterscreen qHTS for Zika virus inhibitors (AID 1347149). Further: nearly all actives have a fitted effect of over 70% in size. Further: potency means the concentration at half of the fitted maximal effect. In outline:
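Fluorogenic cleavage of BOC-RVRR-AMC (2 microM final, Km ~15 µM) was monitored (ex 340, em 450 nm) at 37C after 15 min RT preincubation of 5 nM furin with compounds in HEPES pH 7.0 buffer with CaCl2 and Triton X-100. Percent inhibition was fitted to a 4-parameter Hill curve.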
(Counterscreens check selectivity or assay interference.)

For test [2], the system named is Zika virus NS2B-NS3 protease (linked construct). Briefly: Confirmatory screen NINDS AMC qHTS for Zika virus inhibitors (AID 1347152). Further: nearly all actives have a fitted effect of over 70% in size. Further: potency means the concentration at half of the fitted maximal effect. In outline:
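Enzyme (1 nM, linked construct) was preincubated with compound for 15 minutes at room temperature in 10 mM Tris-HCl pH 8.0 with 0.01% Tween 20. Bz-Nle-Lys-Arg-Arg-AMC was then added to 10 microM, and AMC fluorescence was recorded immediately and after 15 minutes.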
A general note: Quantitative high-throughput screening tests each substance at several concentrations.

Test [3] deals with Zika virus NS2B-NS3 protease (unlinked complex). Briefly: Confirmatory screen GU AMC qHTS for Zika virus inhibitors (AID 1347153). Further: nearly all actives have a fitted effect of over 70% in size.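 On Potency: enzyme at 25 nM with substrate at 10 µM below its Km of 18.3 µM; potency means the concentration at half of the fitted maximal effect.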 In outline:
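Compounds were preincubated 15 min at room temperature with 25 nM noncovalent NS2B-NS3 protease at pH 8.0; AMC substrate added at 10 microM and 15-min fluorescence gain (340/450 nm) converted to percent inhibition, fitted 4-parameter.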

Test [4] concerns Zika virus NS2B-NS3 protease (linked). Nature of the test: 384 well plate NINDS AMC confirmatory qHTS for Zika virus inhibitors (AID 1347163). Further: potency means the concentration at half of the fitted maximal effect; nearly all actives have a fitted effect of over 50% in size. In outline:
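Linked protease 5/30/60 nM final; cpds up to 1 mM final, ~15 min preinc. Substrate Ac-VKTGKR-AMC 30 microM final. RT, dark, 25 min; FI ex 355/em 460; normalized to no-enzyme/no-inhibitor ctrls.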

Test [5] has as its system Zika virus NS2B-NS3 protease (linked construct). Briefly: 384 well plate NINDS Rhodamine confirmatory qHTS for Zika virus inhibitors (AID 1347164).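 Further: fluorescence from protease cleavage of Ac-LKRR-rhodamine 110 substrate; potency means the concentration at half of the fitted maximal effect; nearly all actives have a fitted effect of over 65% in size.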 In outline: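 Enzyme (final 5/30/60 nM) + cpd (DMSO), ~15 min; add Ac-LKRR-Rd 10 microM final; 25 min RT, dark; FI ex 485/em 538; normalized to no-enzyme, no-inhibitor ctrls; aprotinin intraplate ctrl.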
Test [6] can be described thus: ZIKV-mCherry secondary qHTS for Zika virus inhibitors (AID 1347158). Further: top concentration of the series differs between compounds. In outline:
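Vero cells, 5,000/well, plated overnight at 37 °C, then compound added and infected with recombinant ZIKV-mCherry at MOI 1 for 48-72 h. PFA-fixed, Hoechst nuclear stain, high-content imaging; cells with mCherry intensity above 450 RFU scored infected, reported as percent infection.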

Test [7] relates to Zika virus NS2B-NS3 protease (unlinked). Nature of the test: Optimization of GU AMC qHTS for Zika virus inhibitors: Unlinked NS2B-NS3 protease assay (AID 1347151). Further: series mostly up to about 52 µM; nearly all actives have a fitted effect of over 80% in size. In outline:
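Unlinked protease (25 nM final); buffer 10 mM Tris-HCl pH 8.0 + 0.01% Tween 20; AMC substrate; 15 min RT, dark; Δfluorescence normalized to no-inhibitor/no-enzyme controls; 4-parameter Hill fit.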

The nature of test [8]: Vero cells viability qHTS for Zika virus inhibitors (AID 1347167). In outline: (§1)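 Compounds were tested in concentration series on cells grown in DMEM containing 4% FBS. After 24 to 48 hours, cellular ATP was measured by luminescence with CellTiter Glo.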
Test [9] can be described thus: HepG2 cells viability qHTS for Zika virus inhibitors (AID 1347168). In outline:
as §1

In test [10] the test system is Zika virus NS2B-NS3 protease. Briefly: Primary screen GU AMC qHTS for Zika virus inhibitors (AID 1347154). Further: nearly all actives have a fitted effect of over 70% in size. In outline:
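Fluorogenic AMC-substrate cleavage by noncovalent NS2B-NS3 protease complex (25 nM, pH 8.0 Tris buffer with Tween 20) followed for 15 minutes at room temperature (~20% conversion). Percent inhibition from ex340/em450 signal change, fitted by 4-parameter Hill equation.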

Test [11] can be described thus: Tertiary RLuc qRT-PCR qHTS assay for Zika virus inhibitors (AID 1347169). Further: nearly all actives have a fitted effect of over 55% in size. Further: potency means the concentration at half of the fitted maximal effect. In outline: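 Vero, 1,000 cells/well, o/n 37 C; cpd pinned in DMSO; ZIKV-RLuc Cambodian, MOI 1-2, 48-72 h 37 C; live-cell RLuc substrate, lum read at 1-1.5 h.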
On the technique in general: In qPCR the cycle at which signal appears reflects the starting amount.

Test [12] in a line: Primary qHTS for small molecule stabilizers of the endoplasmic reticulum resident proteome: Secreted ER Calcium Modulated Protein (SERCaMP) assay (AID 1508630). In outline:
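GLuc-SERCaMP-expressing SH-SY5Y cells, pretreated 16 h with compound, are challenged with thapsigargin to empty ER calcium stores; after 4 h, coelenterazine is added directly to the medium and luminescence is imaged.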

Test [13] concerns the target Cytochrome P450 3A4 (Homo sapiens) (UniProt P08684). Nature of the test: qHTS Assay for Inhibitors and Substrates of Cytochrome P450 3A4 (AID 884). Further: series mostly up to about 57 µM; nearly all actives have a fitted effect of over 50% in size. In outline:
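20 nM human CYP3A4 with 25 uM Luciferin-PPXE (at KM) in 200 mM KPO4, preincubated 10 min with compound; NADPH regeneration started a 60 min RT reaction. Luciferin detected by luminescence, normalized to 57 uM ketoconazole as full inhibition.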

For test [14] the target is unchanged. Briefly: qHTS Assay for Activators of Cytochrome P450 3A4 (AID 885). Further: potency means the concentration at half of the fitted maximal effect; nearly all actives have a fitted effect of over 65% in size. In outline: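 Signal was normalized against complete inhibition by 57 uM ketoconazole. The reaction used 20nM CYP3A4 with 25uM Luciferin-PPXE, 10-min compound preincubation and a 60-min NADPH-supported step at RT.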
Test [15] can be described thus: Confirmatory screen NINDS Rhodamine qHTS for Zika virus inhibitors (AID 1347161). Further: potency means the concentration at half of the fitted maximal effect; nearly all actives have a fitted effect of over 60% in size. In outline: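 Each compound, titrated, sat 15 min with 25 nM linked protease before 1.5 microM Rhodamine110 substrate went in. Fluorescence gain over the next 15 min, in pH 8.0 Tris with Tween 20, gave Hill-fitted curves.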
Test [16] concerns the target Glutathione peroxidase 1 (Homo sapiens) (UniProt P07203). Briefly: Primary qHTS Assay for Inhibitors of Recombinant Selenoprotein Glutathione Peroxidase 1 (GPX1) (AID 1845191). Further: nearly all actives have a fitted effect of over 65% in size. In outline: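 10 nM GPX1 + cpd, 30 min RT; start w/ 1 mM GSH, 0.5 mM cumene hydroperoxide, 0.5 mM NADPH, 100 nM GR, 0.01% BSA; buffer 50 mM Tris-HCl pH 7.5, 2 mM EDTA, 150 mM NaCl; Fl 340/450, 0 & 15 min.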

Test [17] addresses Phospholipid hydroperoxide glutathione peroxidase GPX4 (Homo sapiens) (UniProt P36969). Nature of the test: Primary qHTS Assay for Inhibitors of Recombinant Selenoprotein Glutathione Peroxidase 4 (GPX4) (AID 1845192). Further: series mostly up to about 50 µM; nearly all actives have a fitted effect of over 65% in size. The settings on record: outcome: dose series up to 50 µM unless noted. In outline: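 NADPH consumption, followed by fluorescence at 340/450 nm between 0 and 15 min, reports GPX4 activity via coupled glutathione reductase (100 nM). Enzyme 200 nM was pre-exposed to compound 30 min; 0.5 mM cumene hydroperoxide and 1 mM GSH served as substrates.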

Chain of Furin (Homo sapiens) (P09958 whole entry, looked up): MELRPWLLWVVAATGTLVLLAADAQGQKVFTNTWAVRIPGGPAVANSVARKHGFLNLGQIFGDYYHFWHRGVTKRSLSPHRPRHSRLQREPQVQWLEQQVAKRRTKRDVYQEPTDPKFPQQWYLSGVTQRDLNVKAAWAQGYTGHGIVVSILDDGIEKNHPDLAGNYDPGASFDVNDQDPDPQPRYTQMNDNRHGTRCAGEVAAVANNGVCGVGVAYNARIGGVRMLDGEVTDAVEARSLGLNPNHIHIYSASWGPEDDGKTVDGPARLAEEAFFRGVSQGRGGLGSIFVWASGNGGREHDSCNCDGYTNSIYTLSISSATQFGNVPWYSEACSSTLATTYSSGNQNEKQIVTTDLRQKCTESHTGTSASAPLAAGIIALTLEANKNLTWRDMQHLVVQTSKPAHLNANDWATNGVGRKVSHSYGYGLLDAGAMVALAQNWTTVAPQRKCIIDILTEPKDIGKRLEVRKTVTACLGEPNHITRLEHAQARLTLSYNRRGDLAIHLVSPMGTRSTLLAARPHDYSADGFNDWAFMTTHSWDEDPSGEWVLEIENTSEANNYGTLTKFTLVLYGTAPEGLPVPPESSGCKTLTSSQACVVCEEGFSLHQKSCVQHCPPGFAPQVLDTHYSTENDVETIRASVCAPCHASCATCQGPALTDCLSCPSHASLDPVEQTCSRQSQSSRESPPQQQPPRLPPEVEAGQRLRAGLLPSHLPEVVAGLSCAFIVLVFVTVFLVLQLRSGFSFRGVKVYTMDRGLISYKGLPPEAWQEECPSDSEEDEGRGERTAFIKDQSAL
Chain of Cytochrome P450 3A4 (Homo sapiens) (P08684 whole entry, looked up): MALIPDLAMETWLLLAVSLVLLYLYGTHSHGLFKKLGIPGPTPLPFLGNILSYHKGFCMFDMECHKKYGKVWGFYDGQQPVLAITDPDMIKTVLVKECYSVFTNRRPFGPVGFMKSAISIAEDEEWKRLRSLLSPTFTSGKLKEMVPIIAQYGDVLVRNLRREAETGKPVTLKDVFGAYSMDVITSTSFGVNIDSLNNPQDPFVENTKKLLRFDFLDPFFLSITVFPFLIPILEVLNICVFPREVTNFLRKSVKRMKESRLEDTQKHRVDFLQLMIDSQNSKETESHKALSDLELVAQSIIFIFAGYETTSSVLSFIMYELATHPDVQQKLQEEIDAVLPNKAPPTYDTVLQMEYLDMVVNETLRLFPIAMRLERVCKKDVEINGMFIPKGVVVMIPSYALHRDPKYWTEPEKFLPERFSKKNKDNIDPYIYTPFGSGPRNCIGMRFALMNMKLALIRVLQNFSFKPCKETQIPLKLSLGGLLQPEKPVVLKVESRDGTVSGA
Chain of Glutathione peroxidase 1 (Homo sapiens) (P07203 whole entry, looked up): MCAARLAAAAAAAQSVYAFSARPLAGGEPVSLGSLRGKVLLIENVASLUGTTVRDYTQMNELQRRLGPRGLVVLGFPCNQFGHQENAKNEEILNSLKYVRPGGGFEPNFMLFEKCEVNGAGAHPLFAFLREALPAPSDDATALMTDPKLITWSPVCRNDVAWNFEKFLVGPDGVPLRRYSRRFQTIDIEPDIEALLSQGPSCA
Chain of Phospholipid hydroperoxide glutathione peroxidase GPX4 (Homo sapiens) (P36969 whole entry, looked up): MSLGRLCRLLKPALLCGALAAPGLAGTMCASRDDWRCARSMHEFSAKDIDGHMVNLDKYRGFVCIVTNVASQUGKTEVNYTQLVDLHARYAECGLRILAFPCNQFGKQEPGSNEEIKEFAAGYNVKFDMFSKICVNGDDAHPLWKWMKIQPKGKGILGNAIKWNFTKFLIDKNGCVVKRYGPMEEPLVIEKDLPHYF

As to `Cc1cccc(C)c1NS(=O)(=O)c1ccc(NS(=O)(=O)c2ccc3c(c2)OCCO3)cc1`, the Potency entry in test [1], in test [2] and in test [3] was “inactive” in each case. Further, the Potency in test [4] was 200 µM (active); in [5], 126 µM (active).
With `COC(=O)[C@H](Cc1ccc(OC)cc1)NC(=O)[C@H]1CN(S(=O)(=O)c2ccccc2)CCN1S(=O)(=O)c1ccccc1`, the Potency result in test [1], in test [2] and in test [3] was “inactive” throughout.
Turning to `O=C(O)c1cccc(-c2cccc(C(F)(F)F)c2)c1`, the Potency result in test [1], in test [2], in [3] and in test [6] was “inactive” each time. In [5], the Potency is 501 µM (active).
As to `CCOc1ccc(C2C(=O)N(C3CCCCCC3)CC(=O)N2CCc2ccc(Cl)cc2)cc1OC` (configuration not stated), the Potency entry in test [1], in test [7], in test [8] and in [9] was “inactive” in each case.
`C[C@H]1O[C@@H](O[C@H]2[C@@H](O)C[C@H](O[C@H]3[C@@H](O)C[C@H](O[C@H]4CC[C@]5(C)C6C[C@@H](O)[C@]7(C)[C@@H](C8=CC(=O)OC8)CC[C@]7(O)C6CC[C@@H]5C4)O[C@@H]3C)O[C@@H]2C)C[C@H](O)[C@@H]1O` (some centres not stated): the Potency result in [1], in test [7], in test [10], in test [8] and in test [12] was “inactive” in each case. The Potency in [11] is 0.294 µM (active).
For the compound `O=C(O)c1c(Sc2ccccc2)c2cc(Cl)ccc2n1Cc1ccc(Cl)cc1`, the Potency result in [13], in test [8], in [9] and in test [12] was “inactive” each time. Further, the Potency in test [14] is 7.94 µM (active); in test [1], 21.5 µM (active); in test [2], 6.81 µM (active); in test [3], 19.2 µM (active); in [15], 1.24 µM (active); in test [4], 126 µM (active). Further, the Potency in [5] is 22.4 µM (active).
For the compound `O=C(O)c1ccc(-c2cccc(C(F)(F)F)c2)cc1`, the Potency result in test [1], in test [2], in [3], in [6] and in [11] was “inactive” throughout.
As to `C[S+](CC[C@H](N)C(=O)O)C[C@H]1O[C@@H](n2cnc3c(N)ncnc32)[C@H](O)[C@H]1O` (some centres not stated), the Potency entry in test [1], in test [7], in [8], in test [9], in [16] and in test [17] was “inactive” each time.
Consider `CCOc1ccc(C(=O)Nc2cccc(C(=O)OCc3cc(=O)n4nc(C5CC5)sc4n3)c2)cc1`, for which the Potency in test [1] was 52.7 µM (active).
Consider `O=C(O)COc1ccc(-c2nccc3c2C(=O)N(Cc2cccc(C(F)(F)F)c2)CC(COc2ccc(OC(F)(F)F)cc2)O3)cc1` (configuration not stated), for which the Potency in test [1] was 49.4 µM (active); in test [2], 22.1 µM (active); in [3], 22.1 µM (active); in test [5], 25.1 µM (active).
For `N#Cc1ccc(OCC2CN(Cc3c[nH]c4ccccc34)C(=O)c3c(ccnc3-c3ccc(OCC(=O)O)cc3)O2)cc1` (configuration not stated), the Potency result in test [1], in test [2], in test [6] and in test [11] was “inactive” each time. Also, in test [5], the Potency is 39.8 µM (active).
For the compound `O=C(O)c1ccc(-c2cc(C(F)(F)F)ccc2Cl)cc1`, the Potency entry in test [1], in test [2] and in test [6] was “inactive” in each case.
As to `COc1ccccc1N1CCN(CCn2c(=O)c3c(c4ccccc4n3C)n(C)c2=O)CC1`, the figures for the Potency in [1], in test [2] and in [3] were 24.1 µM (active), 27.1 µM (active) and 24.1 µM (active), respectively. In addition, the Potency entry in test [8], in test [9], in test [11] and in test [12] was “inactive” throughout.
Regarding `CC(=O)C(N=Nc1ccc(S(=O)(=O)Nc2ccccn2)cc1)C(=O)Nc1ccc(Cl)cc1` (configuration not stated), the Potency entry in test [1], in test [6] and in [11] was “inactive” each time. The Potency in [2] was 44.7 µM (active); in test [15], 20 µM (active); in [4] it was 22.4 µM (active); in [5], 25.1 µM (active).
